Screens (PubChem BioAssay)
TEAD-YAP block – TEAD-YAP interaction inhibition. HEK-TIYL cells, TEAD-Gal4/YAP UAS-luciferase luminescence. inhibition, % at 9.12 µM. 1.4% of 640,000 active; in the data active = inhibition above about 32%
GPR151 activ – activates the human receptor GPR151. Q8TDV0. PathHunter beta-arrestin GPR151 cells, luminescence. activation, % at 11.2 µM. 1% of 650,000 active; in the data active = activation above about 4.9%
FBW7 act – activators of human E3 ligase FBW7; Q969H0; AlphaScreen FBW7–phospho-cyclin E peptide binding, activator screen; normalized activity (activation), % at 26.1 µM; 0.13% of 650,000 active; AID 1259310; in the data active = normalized activity above about 1.9%;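 also: purified mutant Fbw7 with reduced substrate affinity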
Target sequence (Q969H0 whole entry, looked up): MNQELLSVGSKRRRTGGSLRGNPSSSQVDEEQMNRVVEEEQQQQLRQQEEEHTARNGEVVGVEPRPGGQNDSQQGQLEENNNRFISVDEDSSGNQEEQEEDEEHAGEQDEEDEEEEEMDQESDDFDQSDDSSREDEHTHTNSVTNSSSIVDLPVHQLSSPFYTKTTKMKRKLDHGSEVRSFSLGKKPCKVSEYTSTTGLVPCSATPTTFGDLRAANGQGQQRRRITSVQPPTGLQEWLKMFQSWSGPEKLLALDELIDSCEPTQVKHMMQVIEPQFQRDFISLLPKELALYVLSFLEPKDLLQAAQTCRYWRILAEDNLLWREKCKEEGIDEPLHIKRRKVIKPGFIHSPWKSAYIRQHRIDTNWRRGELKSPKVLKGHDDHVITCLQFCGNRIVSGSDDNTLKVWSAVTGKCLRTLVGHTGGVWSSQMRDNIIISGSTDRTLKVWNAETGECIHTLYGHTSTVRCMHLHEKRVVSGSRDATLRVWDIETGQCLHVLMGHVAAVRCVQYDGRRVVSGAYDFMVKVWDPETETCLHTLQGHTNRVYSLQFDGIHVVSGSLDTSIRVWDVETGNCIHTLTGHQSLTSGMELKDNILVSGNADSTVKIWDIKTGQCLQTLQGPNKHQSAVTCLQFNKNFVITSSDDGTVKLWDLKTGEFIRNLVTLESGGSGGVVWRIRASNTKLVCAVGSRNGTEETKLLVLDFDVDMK
MITF inh – inhibitors of human MITF. AID 1259374. inhibition, % at 2.6 µM. AlphaScreen MITF homodimerization, bead proximity signal. 0.91% of 650,000 active; in the data active = inhibition above about 50%
GPR151 conf act – confirmation of human GPR151 activators | shares compounds with GPR151 activ | 6,700 tested, under 10 active | activation, % at 11.2 µM | GPR151 PathHunter beta-arrestin cells, luminescence, 90 min; % of EA-reagent control over plate median | AID 1508609;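 active = mean percent activation across replicates above the confirmation screen cutoff of 4.91%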
GPR119 ag – counter-screen for GPR151 activators: effect on human GPR119. activation, % at 11.2 µM. shares compounds with GPR151 activ. 0.3% of 6,700 active. GPR119 PathHunter beta-arrestin cells, luminescence, 90 min; 0 = compound-well median, 100 = enzyme-acceptor control;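 active = mean percent activation in the counterscreen above 29.09%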;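 also: counterscreen on off-target GPR119 to flag nonselective hits from the GPR151 activator screen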
Hits are given with their value; – = inactive; · = no result shown; ! = not confirmed by another sample. Most compounds without a hit are left out; they make up all but 3.5% or so of the library.

SMILES | TEAD-YAP block | GPR151 activ | FBW7 act | MITF inh | GPR151 conf act | GPR119 ag
CCOC(=O)C1CCCCN1C(=O)CCc1nnc(C2CCCCC2)o1 (stereo not drawn) | – | – | – | – | · | ·
COc1nn(C)cc1C(=O)NCC(=O)Nc1ccc2c(c1)Cc1ccccc1-2 | – | 9.5 | – | – | – | –
OCC1(Cc2ccccc2)CCN(Cc2cccc3c2OCO3)CC1 | – | 5.0 | – | – | – | –
O=C(c1cnsn1)N1CCOc2ccc(C(O)CCc3ccccc3)cc2C1 (stereo not drawn) | – | 5.3 | – | – | – | –
Cc1nc(-c2c(C(F)(F)F)oc3c(CN(C)C)c(O)ccc3c2=O)cs1 | – | 5.1 | – | – | – | –
O=C(CSc1ncc(-c2cccc(Br)c2)o1)Nc1ccc(F)cc1F | – | 9.3 | – | – | – | –
CC1=C(C(=O)OC2CCCCCCC2)C(c2ccccc2[N+](=O)[O-])CC(=O)N1 (stereo not drawn) | – | 5.3 | – | – | – | –
COC(=O)c1c(N)sc(C(=O)Nc2ccccc2C)c1C | – | – | – | – | · | ·
COC(=O)c1cccc(-n2c(=O)c3ccccc3c3ccccc3c2=O)c1 | – | – | – | – | · | ·
Cc1ccc(CNc2ncnc3c2c(-c2ccccc2)cn3-c2ccc(Cl)cc2)cc1 | – | 8.4 | – | – | – | –
Cc1cccc(NCC(O)Cn2nnnc2-c2ccccc2)c1 (stereo not drawn) | – | – | – | – | · | ·
Cc1cccc(NC(=O)C(c2ccc(Cl)cc2Cl)N2CCC2=O)c1 (stereo not drawn) | – | 7.8 | – | – | – | –
COc1ccc(-c2nc3n(n2)C(c2ccc(OC)cc2OC)C(C(N)=O)=C(C)N3)cc1 (stereo not drawn) | – | 7.4 | – | – | – | –
O=C(CN1CCN(C(c2ccccc2)c2ccccc2)CC1)NCc1cccs1 | – | – | – | – | · | ·
COC(=O)COc1cccc(/C=C2\Oc3cc(OC)ccc3C2=O)c1 | – | – | – | – | · | ·
O=C(O)CCN1C(=O)C(=O)/C(=C(\O)c2ccc(Cl)cc2)C1c1ccc([N+](=O)[O-])cc1 (stereo not drawn) | – | – | – | – | · | ·
Nc1nc(Nc2ccccc2)cc(-c2ccccc2)n1 | – | – | – | – | · | ·
Fc1ccc(CSc2ccc3nnc(-c4cccnc4)n3n2)cc1 | – | 5.3 | – | – | – | –
COc1cc(-c2nc3sc4c(c3c(=O)[nH]2)CCCC4)ccc1OCCOc1ccc(C)c(C)c1 | – | 5.7 | – | – | – | –
CCOC(=O)c1ccc(NC(=O)CSc2nc3c(c(=O)n2CC)SC(C)C3)cc1 (stereo not drawn) | – | 5.1 | – | – | – | –
Cc1cc(OC(=O)c2ccc(Br)cc2)c([N+](=O)[O-])c(=O)[nH]1 | – | – | – | – | · | ·
CCOC(=O)N1CCN(C(=S)Nc2ccc(C)cc2)CC1 | – | 6.0! | – | – | – | –
O=C(O)c1ccc(-n2cnnn2)cc1Cl | – | – | – | – | · | ·
O=C(CN1C(=O)COc2ccc(Cl)cc21)Nc1ccc([N+](=O)[O-])cc1 | – | 7.6 | – | – | – | –
CCCNC(=O)c1cccc(-c2ccc(N3CCN(C)CC3)cc2)n1 | – | – | – | – | · | ·
SMILES | TEAD-YAP block | GPR151 activ | FBW7 act | MITF inh | GPR151 conf act | GPR119 ag
CCOC(=O)c1c(NC(=O)CSc2nnc3c4cc(Br)ccc4n(C)c3n2)sc2c1CCC2 | – | – | – | – | · | ·
CC(C)[C@H](NC(N)=O)C(=O)Nc1ccc(I)cc1 | – | 5.9 | – | – | – | –
COc1nc(NCCCN2CCCC2=O)nc(-c2ccc(C(N)=O)cc2)n1 | – | 8.5 | – | – | – | –
CCCn1c(=O)c2c(nc3n(-c4ccc(C(=O)OCC)cc4)c(C)cn23)n(C)c1=O | – | – | – | – | · | ·
CS(=O)(=O)N1CCN(C(=O)c2cccnc2)CC1 | – | – | – | – | · | ·
COc1cccc([C@@H]2Oc3ccc(Br)cc3C(=O)C2OC(=O)N[C@H]2CCCc3ccccc32)c1 (stereo partly drawn) | · | – | – | – | · | ·
Nc1c(Cl)cc(Cl)cc1C(=O)OCC(=O)N1CCCC1 | – | 7.5 | – | – | – | –
CC1CN(CCOc2ccc(Cl)cc2Cl)CC(C)O1 (stereo not drawn) | – | – | – | – | · | ·
COc1ccc(/C=C/C(=O)Nc2nnc(C(F)(F)F)s2)cc1OC | – | – | – | – | · | ·
O=C(Cc1ccc(F)cc1)Nc1nc2cc3c(cc2s1)OCCO3 | – | – | – | – | · | ·
Cc1ccc(SC2CC(=O)N(c3ccccc3)C2=O)cc1 (stereo not drawn) | – | 5.0 | – | – | – | –
CCOC(=O)c1ccc(N2CC(=O)N(CC)C2=S)cc1 | – | – | – | – | · | ·
Cc1ccc(C(=O)N(C)C2CCN(C)CC2)cc1C | – | – | – | – | · | ·
COc1cccc(C(=O)Nc2nc3ccc(SC)cc3s2)c1OC | – | 5.0 | – | – | – | –
CCc1nnc(NC(=O)c2c(F)cccc2Cl)s1 | – | – | – | – | · | ·
Cc1cc(C)cc(CN2CCN(c3ccc4c(c3)OCO4)C2=O)c1 | – | – | – | – | · | ·
COc1ccc(NS(=O)(=O)c2ccc(Br)c(C(=O)Nc3ccccc3)c2)cc1 | – | 6.2 | – | – | – | –
COc1cccc(NC(=O)c2cccn(OCc3ccccc3F)c2=O)c1 | – | 6.2 | – | – | – | –
COC(=O)c1ccc(N2N=C(C)/C(=C/c3ccc(C)s3)C2=O)cc1 | – | – | – | – | · | ·
CSc1nc2ccccc2c(=O)n1C1CCCCC1 | – | 5.3 | – | – | – | –
Nc1nc(Nc2ccc(Oc3ccccc3)cc2)cc(-c2csc3ccccc23)n1 | 52 | 6.7 | – | – | – | –
CCCc1cc(C(N)=O)c(NC(=O)C2CCCO2)s1 (stereo not drawn) | – | 10 | – | – | – | –
COc1cccc(CC2(C3CCN(Cc4ccccc4F)CC3)NC(=O)N(C)C2=O)c1 (stereo not drawn) | – | 5.0 | – | – | – | –
Cc1cc(NCCN2CCOCC2)nc(Cl)n1 | – | 6.2 | – | – | – | –
COCCOC(=O)c1c(NC(=O)CNCc2cccc(OC)c2)sc(C(N)=O)c1C | – | – | – | – | · | ·
SMILES | TEAD-YAP block | GPR151 activ | FBW7 act | MITF inh | GPR151 conf act | GPR119 ag
COc1cccc(/C=N/NC(=O)COc2c(OC)cc([N+](=O)[O-])cc2[N+](=O)[O-])c1 | – | – | – | – | · | ·
S=C(NCc1ccco1)N1CCN(C2CCCCC2)CC1 | – | 6.1 | – | – | – | –
CCC(C)NC(=O)C1=C(C)C(=O)OC12CCCCC2 (stereo not drawn) | – | 12 | – | – | – | –
Cc1ccc(NC(=O)c2n[nH]c3ccccc23)cc1Cl | – | – | – | – | · | ·
COc1ccc(Cl)cc1NC(=O)CSc1nccn1-c1ccccc1C | – | 5.2 | – | – | – | –
CN(C)c1nc(CN2CC[C@@](O)(c3ccccc3)[C@H]3CCCC[C@@H]32)nc2ccccc12 | – | – | – | – | · | ·
